According to PubChem BioAssay (EPA / NIEHS):
Active and inactive are the calls of the source. How the source made its calls: active means hit-call score of the fitted dose curve at least 0.9, where 1 is the maximum; inactive means score below 0.9.

Assay: CCTE_Padilla_ZF_Score.General: CCTE's 144 Hour Post-fertilization zebrafish Assay Score for General Malformation, Padilla Lab (AID 2284411)
Description: CCTE_Padilla_ZF_Phenotype_Score is a whole embryo, multiplexed assay using zebrafish ova exposed for 144 hours post fertilization on a 96-well plate.CCTE_Padilla_ZF_Score.General is one of one assay component(s) measured or calculated from the CCTE_Padilla_ZF_Phenotype_Score assay. It is designed to make measurements of zebrafish development as detected with brightfield microscopy of developing zebrafish embryos.Data from the assay component CCTE_Padilla_ZF_Score.General was analyzed into 1 assay endpoints. This assay endpoint, CCTE_Padilla_ZF_Score.General, was analyzed in the positive analysis fitting direction relative to DMSO as the negative control and baseline of activity. Using a type of viability reporter, gain-of-signal activity can be used to understand changes in developmentals as they relate to the whole embryo. To generalize the intended target to other relatable targets, this assay endpoint is annotated to the zebrafish development intended target family, where the subfamily is embryonic morphogenesis.
Zebrafish husbandry: Wild type adult zebrafish (Danio rerio; undefined outbred stock obtained from Aquatic Research Organisms, Hampton, NH, 03842) were housed in an AAALAC-approved animal facility at 28C with a 14:10 h light: dark cycle (lights on at 08:30 h). Adult fish (2-3 females per male; density = 15-20 adults per tank) were kept in one of several 9-liter (L) flow-through colony tanks (Aquaneering Inc., San Diego, CA). All adults in a colony tank were placed in a 2 L (static) breeding tank (Aquatic Habitats, Apopka, FL) one hour prior to light onset. Typically, adults from two to three colony tanks were mated on the same day. Two hours after light onset the adults were returned to the colony tank. All embryos were gathered from each breeder tank, pooled, and placed in a 28C water bath for 2 h, followed by two washes with 0.06% bleach (v/v) in 10% Hanks' Balanced Salt Solution (13.7 mM NaCl 0.54 mM KCl, 25 uM Na2HPO4, 130 uM CaCl2 100 um MgSO4 and 420 um NaHCO3,), hereafter referred to as Hanks' solution, for 5 min in order to remove any residual bacteria or fungi. Immediately following washing, the embryos were examined, and healthy embryos were separated from dead or unfertilized eggs and moved into fresh Hanks'. Chemical exposures: Zebrafish embryos were exposed in 96-well plates. Between 6- and 8-hours post fertilization (hpf), healthy embryos (with chorions) were transferred, one embryo per well, into 96 well (0.5 mL) microtiter plates (Cell Culture-Treated, Flat-Bottom Microplate 96 well [Corning Costar, Kennebunk, ME; Cat 09-761-145]) filled with 200 uL of Hanks' solution. A random number generator was used to assign the order in which the rows of embryos were plated in 96 well plates each week. After plating, the embryos were dosed with 0.8 uL of the chemical dosing solution then immediately sealed with AlumaSeal II (Excel Scientific Inc, Victorville, CA) to prevent volatilization of the chemicals, and then placed in a leakproof secondary container. These containers were placed in an incubator maintained on a 14:10 h light: dark cycle at 26C for rearing. On 5 dpf, live larvae were gently moved out of the plate with test chemicals and into a new 96 well mesh plate (Millipore Corp., Bedford, MA) with just the Hanks' solution. Once within the mesh well plate, the animals were rinsed with 400 uL of fresh Hanks' three times, and then the plates were covered with a non-adhesive material (Microseal A, BioRad, Hercules, CA), plate lid added, and then plate sides wrapped in Parafilm (PM992, Bermis Company, Neenah, WI), and returned to the incubator. […]

SMILES	outcome	AC50
O=C(O)C(F)(F)OC(F)(F)C(F)(F)OC(F)(F)C(=O)O	inactive	
O=S(=O)(F)C(F)(F)C(F)(F)C(F)(F)C(F)(F)C(F)(F)C(F)(F)C(F)(F)C(F)(F)F	inactive	
c1ccc2c(c1)sc1ccccc12	inactive	
O=c1ssc(Cl)c1Cl	inactive	
OCC(F)(F)OC(F)(F)C(F)(F)OC(F)(F)C(F)(F)OC(F)(F)CO	inactive	
NC(=O)C(F)(F)C(F)(F)F	inactive	
CC(C)(C)c1ccccc1OP(=O)(Oc1ccccc1)Oc1ccccc1		8.75 µM (active)
O=C(O)C=CC(F)(C(F)(F)F)C(F)(F)F	inactive	
C=CC(=O)OCC(F)(F)C(F)F		7.91 µM (active)
OCC(F)(F)OC(F)(F)C(F)(F)OC(F)(F)CO	inactive	
O=C(O)C(F)(OC(F)(F)C(F)(F)C(F)(F)F)C(F)(F)F (stereo unspecified)	inactive	
N#Cc1c(-c2ccc(Cl)cc2)[nH]c(C(F)(F)F)c1Br	inactive	
O=S1(=O)OCC2C(CO1)C1(Cl)C(Cl)=C(Cl)C2(Cl)C1(Cl)Cl (stereo unspecified)		0.165 µM (active)
Cc1c([N+](=O)[O-])cc2c(c1[N+](=O)[O-])C(C)(C)CC2(C)C		2.8 µM (active)
O=C(O)C(F)(F)OC(F)(F)C(F)(F)OC(F)(F)F	inactive	
COC(=O)C(F)(F)C(F)(F)OC(F)(C(F)(F)F)C(F)(F)OC(F)=C(F)F (stereo unspecified)	inactive	
CCCCC(CC)COP(=O)(Oc1ccccc1)Oc1ccccc1 (stereo unspecified)		3.23 µM (active)
O=C(O)C(F)(F)C(F)(F)C(=O)O	inactive	
CCOP(=S)(OCC)SCSc1ccc(Cl)cc1		8.15 µM (active)
CC(O)C(F)(F)C(F)(F)F (stereo unspecified)	inactive	
O=P(OCC(Br)CBr)(OCC(Br)CBr)OCC(Br)CBr (stereo unspecified)		2.01 µM (active)
CC(C)Nc1ccc(Nc2ccccc2)cc1		2.6 µM (active)
OCC(F)(F)OC(F)(F)C(F)(F)OC(F)(F)C(F)(F)OC(F)(F)F		16.2 µM (active)
FC(F)(F)C(F)(C(F)(F)F)C(F)(F)C(F)(F)CC1CO1 (stereo unspecified)	inactive	
Nc1ccc([N+](=O)[O-])cc1Cl	inactive	
CCOP(=S)(OCC)SCS(=O)(=O)CC		65.2 µM (active)
